The values below come from ChEMBL document CHEMBL3433997, “St. Jude Leishmania screening dataset” (2016).

Assay type in all cases: functional
Assay [1] has as its target Solute carrier family 2, facilitated glucose transporter member 1 (Homo sapiens) (UniProt P11166). Nature of the assay: ST_JUDE_LEISH: Cytotoxicity at 2uM final concentration against transgenic Leishmania Mexicana promastigotes LmGLUT1 that are glucose transport deficient and complemented with the human glucose transporter GLUT1. Activity is measured by DNA content using SYBR green in vitro.

In assay [2] the target is Hexose transporter 1 (Plasmodium falciparum) (UniProt O97467). Nature of the assay: ST_JUDE_LEISH: Cytotoxicity at 2uM final concentration against transgenic Leishmania Mexicana promastigotes LmPfHT that are glucose transport deficient and complemented with the Plasmodium falciparum hexose transporter. Activity is measured by DNA content using SYBR green in vitro.
Assay [3] deals with Glucose transporter (Leishmania mexicana) (UniProt O61059). Nature of the assay: ST_JUDE_LEISH: Cytotoxicity at 2uM final concentration against transgenic Leishmania Mexicana promastigotes LmGT2 that are glucose transport deficient and complemented with the L. Mexicana glucose transporter 2. Activity is measured by DNA content using SYBR green in vitro.

Chain of Solute carrier family 2, facilitated glucose transporter member 1 (Homo sapiens) (P11166 whole entry): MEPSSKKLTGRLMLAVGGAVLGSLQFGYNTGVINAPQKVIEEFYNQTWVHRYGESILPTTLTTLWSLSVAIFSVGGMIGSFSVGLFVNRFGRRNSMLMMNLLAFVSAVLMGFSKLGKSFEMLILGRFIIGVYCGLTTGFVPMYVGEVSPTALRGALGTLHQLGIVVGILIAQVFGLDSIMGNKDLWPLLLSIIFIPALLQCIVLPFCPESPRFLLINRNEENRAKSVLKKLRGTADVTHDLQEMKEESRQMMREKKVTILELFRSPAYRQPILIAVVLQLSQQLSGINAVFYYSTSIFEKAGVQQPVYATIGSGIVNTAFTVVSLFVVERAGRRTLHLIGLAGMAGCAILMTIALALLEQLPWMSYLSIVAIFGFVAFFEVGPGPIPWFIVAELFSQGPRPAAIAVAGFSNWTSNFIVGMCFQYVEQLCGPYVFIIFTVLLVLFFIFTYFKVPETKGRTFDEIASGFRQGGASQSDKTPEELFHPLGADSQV

`COc1ccc(C2(CNCC(O)c3cccc([N+](=O)[O-])c3)CCCC2)cc1OC` (centres undefined): the inhibition was determined as 2.7% in assay [1], 4.72% in assay [2] and 3.66% in assay [3].
The matching figures for `c1ccc(CNc2nc(NCCN3CCCCC3)nc3ccccc23)cc1`: 10.2%, 11.1% and 4.27%.
The matching figures for `COc1ccc2nc3cc(Cl)ccc3c(Nc3ccc(C(=O)O)cc3)c2c1`: 5.95%, -1.31% and 0.06%.
The matching figures for `Fc1cccc(C=NN=c2cc[nH]c3ccccc23)c1`: 9.03%, 6.41% and 6.88%.
On to `COc1ccccc1C1CC(c2ccc(Br)cc2)=NN1C(=O)c1ccccc1` (centres undefined), for which the inhibition in assay [1] amounted to 2.83%; in assay [2], 2.02%; in assay [3], 0.92%.
For `Cc1cc(OCc2ccncc2)cc2c1C(=O)CC(C)(C)O2`, the inhibition in assay [1] was -0.52%; in assay [2] it was 2.18%; in assay [3] it was 0.39%.
The matching figures for `CC(C)C[C@@H](NC(=O)OC(C)(C)C)C(=O)Nc1ccc(Cc2ccc(NC(=O)[C@@H](CC(C)C)NC(=O)OC(C)(C)C)cc2)cc1`: 3.6%, 3.72% and 0.63%.
The matching figures for `O=C(Nc1cccc(-c2nn3ccccc3c2-c2ccnc(Nc3ccccc3)n2)c1)c1cc(F)ccc1F`: 4.48%, 2.05% and -2.21%.
